About 8,600 (12%) of roughly 69,000 compounds showed an effect of 50% or more. What follows is part of a selection rich in strong results, with near analogues and random picks from the rest.
Test system: Plasmodium berghei
Assay: Screen against P. berghei liver stage (PbLuc), transformed with Luciferase, at 10uM
Assay type: functional, HepG2
Conditions: tested at 10 uM

Compound	INHIBITION [%]
O=C(CCc1nnc(-c2ccccc2)o1)N1CCN(CC2CC2)CC1	-17
CN(Cc1ccco1)C[C@H]1OC[C@@H]2CN(c3ncc(F)cn3)CC[C@@H]21	58.3
Cc1ccsc1C(=O)NC(C)c1ccc2c(c1)CCC(=O)N2 (stereo not given)	11.7
Cc1ccccc1N1CCCN(C(=O)CCc2ccncc2)CC1	26.9
O=C(c1cnccn1)N1CCc2ncc(CN3CCOCC3)n2CC1	48.6
CCN(c1ccc(C(=O)N2CCC(C(N)=O)CC2)cc1)S(=O)(=O)CC	47.3
CCN(Cc1noc(C(C)(C)C)n1)Cc1ccc(C#N)cc1F	28
c1cc2c(cc1Cn1cc(C3CCCNC3)nn1)CCCO2 (stereo not given)	16.7
Cc1ccc(Cl)c(CN2CCC(c3nccn3C(C)C)CC2)c1F	-7.71
O=C(c1ccnnc1)N1C[C@@H]2C[C@@H](c3nc(C4CC4)cs3)O[C@@H]2C1	-60.2
Cc1cc(CN2CCOC(CN(C)C)C2)no1 (stereo not given)	53.8
Cc1csc(CCCNc2ccc(S(N)(=O)=O)cc2C#N)n1	66.5
COC(=O)CC(NC(=O)c1cc(OC)c2c(c1)OCCO2)c1cccs1 (stereo not given)	29.4
NC(=O)C1CCN(c2nc3nccc(-c4ccncc4)c3c(=O)[nH]2)CC1	41.6
COc1cc(N2CCC3(CCCN3Cc3ccn(C)n3)CC2)ncn1	21.7
Cn1ncc2c(=O)[nH]c(CN3CCCC3CCc3ccccc3)nc21 (stereo not given)	19.6
CN1CCOC(CNCc2coc(-c3ccccc3)n2)C1 (stereo not given)	22.5
COCCc1nnc(NC(=O)Cc2ccccc2Cl)o1	35.1
Cc1noc(C)c1CN1CCC(N(C)Cc2noc(C(C)C)n2)C1 (stereo not given)	29.8
COCc1cc(N2CCOCC2)n2nccc2n1	-11.9
Cc1nc(NC(C)C)nc2c1CN(Cc1nccn1C)CC2	-4.02
CC(C)NC(=O)N1CC(=O)c2sc(Nc3ccc(C#N)cc3)nc2C1	61.9
CC(C)N1CCC2(C=C(C(=O)NC3CC3)c3ccccc32)CC1	-24.5
CN(Cc1cn(-c2ccccc2)nn1)C1CCCN(c2cccnn2)C1 (stereo not given)	-9.76
COC(=O)NCC(=O)N(C)Cc1csc(-c2cccs2)n1	49.2
Cc1nccn1C1CCCN(C(=O)c2ccc3c(c2)COC3)C1 (stereo not given)	57.8
CS(=O)(=O)N1CCCC12CCN(Cc1nccs1)C2 (stereo not given)	-0.804

Compound	INHIBITION [%]
CCCNC(=O)NCc1ccccc1NS(=O)(=O)c1ccccc1	-24.7
Cc1cc(C2CCCN(C(=O)c3c(C)noc3C)C2)n[nH]1 (stereo not given)	-2.37
COCCN1CCn2c(nc3cc(C(=O)NC(C)C)ccc32)C1	19.3
CNc1cc2c(nn1)CCN(C(=O)c1cc(C)n(C3CC3)c1C)C2	79.1
CCOc1cc(Cl)c(CN2CCC3(CCCNC3=O)C2)cc1OC (stereo not given)	9.41
c1cnnc(N[C@@H]2CC[C@@H]3CN(Cc4ccc5cc[nH]c5c4)C[C@@H]32)c1	-4.68
Cc1cc2nc(C(C)C)cc(NC(C)c3nncn3C)n2n1 (stereo not given)	47.6
Cn1ccnc1CNC(=O)N(CCCO)C1CCc2ccccc21 (stereo not given)	8.05
CC(C)C(CCO)NC(=O)Nc1ccc(-c2csnn2)cc1 (stereo not given)	-6.39
Cc1ccc(NC2CCN(C(=O)Cc3ccc(C)s3)CC2)nn1	27.8
OCCOc1ccccc1CN1CCCC(O)(CO)C1 (stereo not given)	66.5
Cc1cc(-c2cnc(NC3CC3)nc2-c2ccoc2)on1	3.91
CN(C)C(=O)c1cccc(NC(=O)c2cnn(C)c2)c1	52.4
CCc1cc(NCCCNS(C)(=O)=O)nc(-c2ccncc2)n1	15.2
CCC(NC(=O)NCc1cccc(N(C)C)n1)c1nccs1 (stereo not given)	67.4
Cc1noc2nc3c(c(C(=O)/N=c4\[nH]nc(C(C)C)s4)c12)CCC3	38
CNC(=O)NC(=O)C(C)N1CCCc2cc(OC)ccc2C1 (stereo not given)	-25.1
CCn1nc(C)cc1C(=O)OCCNc1ncnc2ccccc12	83.2
Cc1ccc(S(=O)(=O)N2CCC3(CC(C(=O)NCC(C)C)=NO3)C2)cc1 (stereo not given)	-10.2
Cc1ccc(N2C[C@H]3CCC[C@@H](CN(C)C)[C@H]3C2)nn1	-10.5
Cn1cc(NS(=O)(=O)c2ccc(OC(F)(F)F)cc2)ccc1=O	84.6
O=C(NCCCO)c1cc(-c2ccc3c(c2)CCO3)n[nH]1	-49.2
COc1nn(C)c2c1CCCN(C(=O)c1c[nH]cn1)C2	14
CCN(C)S(=O)(=O)N1CCC(C(O)c2ccc(Cl)cc2)CC1 (stereo not given)	50.1
O=C(CC1CCCC1)N1C[C@H](OCc2ccncc2)[C@H]2OCCC[C@H]21	-32
COc1ccc(CNC2CCCc3nc(N(C)C)ncc32)c(OC)c1 (stereo not given)	16.7
CN(C)c1ccc(NC(=O)NCc2cccnc2N(C)C)cn1	17.5

Compound	INHIBITION [%]
COCCN(Cc1ccc(C)cc1)Cc1nccn1C	43.4
Cc1ccsc1CNC(=O)NC1CCCc2c1cnn2CCO (stereo not given)	13.4
Cc1noc(C)c1-c1cncc(CC2CCN(C(=O)c3cc[nH]n3)C2)n1 (stereo not given)	22
CCCN1CCC(CNC(=O)N2CCCC2c2c(C)n[nH]c2C)CC1 (stereo not given)	24.3
Cc1cc(C(=O)NCCCn2nccc2C2CC2)c(=O)[nH]c1C	53.3
Cc1nccn1CCNC(=O)C1(C)CC(c2ccccc2)=NO1 (stereo not given)	-1.16
COC(=O)c1cccc(C(=O)N2CCN(c3cc(Cl)ccc3C)CC2)n1	66.4
Cn1nc(C2CCN(C(=O)Cc3ccsc3)CC2)c2cccnc21	28
NC(=O)c1ccnc(N2CCCC(CO)(Cc3ccccc3)C2)c1 (stereo not given)	10.1
O=C(Cc1csc(-c2ccco2)n1)N1CCN(c2ccccc2O)CC1	-44.3
COC(CNC(=O)C1CC1)c1ccc(C)s1 (stereo not given)	20.4
Cn1cc(-c2nc(CN3CCN(CCO)CC3)cs2)cn1	-0.847
Cc1cc(C(=O)N2C[C@@H](C(=O)O)[C@H](C(C)C)C2)cs1	46.1
Cn1nnc2c1C(COCc1cccnc1)CN(Cc1ccoc1)C2 (stereo not given)	29.4
CS(=O)(=O)c1cnc(CC2CC2)nc1C1CCCNC1 (stereo not given)	41.7
O=C(NCC1CCCOC1)c1ccc(-c2ccccc2)[nH]c1=O (stereo not given)	-29.1
CC(=O)NCCCNC(=O)N(C)C(C)Cc1ccc(Cl)cc1 (stereo not given)	-6.99
CC(=O)NC1CCCN(C(=O)Nc2nnc(C(C)C)s2)C1 (stereo not given)	52
COCC1CN(C(=O)CC2Cc3ccccc3C2)Cc2c1cnn2C (stereo not given)	59
O=C(CCOc1ccccc1)N1CCCC(c2ncc[nH]2)C1 (stereo not given)	52.7
Cc1ccc(N2CC[C@@H]3[C@@H]2CCN3C(=O)Cc2ccsc2)nn1	55.7
NC(=O)c1cccnc1N1C[C@H]2CC[C@@H](C1)N(Cc1ccccn1)C2=O	43.8
CC(C)Nc1nc2c(c(NC3CC3)n1)CCN(C1CCOCC1)CC2	23.1
NC(=O)C(c1ccc(F)cc1)N1CCN(CCO)CC1 (stereo not given)	56.9
CCN(CC)c1ncnc2c1CCN(c1ccc(C)nn1)CC2	52.1
O=C(Nc1cnn(Cc2ccc(F)cc2Cl)c1)C1CC1	-10.8
Cc1nn(C)c2cn(C(C)C(=O)NCc3ccncc3)nc12 (stereo not given)	32.5

Compound	INHIBITION [%]
Cc1cc(C)n(CCCNC(=O)[C@@H](C)NC(=O)OC(C)(C)C)n1	15.8
Cc1noc(C)c1CN1CCOCC12CCN(c1ncccn1)CC2	47.5
COc1cc(C)cc(C(C(=O)O)N(C)CCN2CCCC2)c1OC (stereo not given)	28
O=C(NCc1ccccc1F)NCC(O)c1cccc(F)c1 (stereo not given)	-24.3
CN(C)C[C@@H]1CN(C(=O)c2cc(-c3ccccc3)n[nH]2)C[C@@H]1CO	43.9
CCN1CC(C(=O)NCCn2cccc2)CC1=O (stereo not given)	43.9
OC(c1ccccn1)C1CCN(Cc2cc3n(n2)CCNC3)CC1 (stereo not given)	61.5
CCCS(=O)(=O)N1CCC2(CC1)CC(=O)N(Cc1cc(F)cc(F)c1)C2	17.1
CC(NCc1ccsc1)c1ccc2c(c1)NC(=O)CO2 (stereo not given)	22.15
COCC(=O)N1CCCC(COc2ccccc2C)C1 (stereo not given)	-4.37
CC(C)c1nn(C)c(N(C)C)c1CNC1CCCOc2ccccc21 (stereo not given)	35.4
COCC(=O)N1C[C@@H](C)[C@](O)(C(C)C)C1	46.4
COCC(=O)N1CCN(Cc2csc(-c3ncccn3)n2)CC1	38.9
CN(C)CC(=O)N1Cc2nc(C(=O)N3CCCN(C)CC3)oc2C1	-2.26
Cc1ccc(CN2C[C@@H]3C[C@H](C(=O)NCC4CC4)N(C)[C@@H]3C2)o1	16.1
CCN(CC)C(=O)c1nnsc1-c1ccc(C)cc1	54.8
CC(Nc1cccc2c1OCCO2)C(=O)Nc1cccc(C#N)c1 (stereo not given)	8.12
CC(C)(C)C(=O)NC(c1nccs1)C1CCN(CC2CCCCC2)CC1 (stereo not given)	41.5
Cc1cc(NCCc2nc(C)cs2)nc(-c2cccnc2)n1	-25.1
CCc1nc(C2CCCN(C(=O)c3cccc(C(N)=O)c3)C2)no1 (stereo not given)	19.5
CC(C)(C#N)C(=O)Nc1nccn1Cc1ccc(Br)cc1	60.1
Cc1ccc(C(CNC(=O)c2cc(CC(C)C)nn2C)N(C)C)cc1 (stereo not given)	-28.8
CC(O)(CNc1ccc(Cl)c(C#N)n1)c1ccsc1 (stereo not given)	-20.3
COc1ccncc1NCc1cscn1	21.6

From ChEMBL document CHEMBL4513216, “Probing the Open Global Health Chemical Diversity Library for Multistage-Active Starting Points for Next-Generation Antimalarials” (ACS Infect Dis, 2020)
